According to PubChem BioAssay (EPA / NIEHS):
Active and inactive are the calls of the source. How the source made its calls: active means hit-call score of the fitted dose curve at least 0.9, where 1 is the maximum; inactive means score below 0.9.

Assays:
[1] = ATG_CRE_CIS: Attagene CIS-FACTORIAL HepG2 Assay for human cAMP Responsive Element (CRE) binding protein 3 (AID 2282926); details: HepG2 CRE cis-reporter, Attagene multiplexed mRNA; actives raise or lower the signal
In short: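 Multiplexed transcription-unit reporters transfected into HepG2; 24 h dosing; RT-PCR/capillary electrophoresis fluorescence read-out; bidirectional fit vs DMSO.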

[2] = molecular target: CCAAT/enhancer-binding protein beta (Homo sapiens) (UniProt P17676); test: ATG_C_EBP_CIS: Attagene CIS-FACTORIAL HepG2 Assay for human CCAAT/Enhancer Binding Protein (C/EBP) beta (AID 2282927); details: HepG2 Attagene cis-factorial transcription factor reporter; actives raise or lower the signal
In short: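 RT-PCR/capillary electrophoresis fluorescence of reporter mRNA, 24 h post-dose, in HepG2 cells carrying transfected cis-promoter reporter units. Bidirectional curve fitting against DMSO baseline captures gain or loss of signal.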

[3] = ATG_CMV_CIS: Attagene CIS-FACTORIAL HepG2 Assay for human CMV (Internal Marker) (AID 2282928); details: HepG2 CMV promoter reporter, transcription factor profiling; actives raise or lower the signal;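 further: endpoint acts as a background internal control marker rather than a target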
In short: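 HepG2 cells transiently transfected with multiple cis-regulated reporter units; 24 h compound exposure. Reporter mRNA quantified by RT-PCR, 6-FAM primer-extension labeling, HpaI digestion and capillary electrophoresis; bidirectional fitting against DMSO baseline.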

[4] = ATG_AP_1_CIS: Attagene CIS-FACTORIAL HepG2 Assay for human Activator Protein 1 (AP-1) (AID 2282931); details: HepG2 Attagene cis-factorial AP-1 reporter mRNA; actives raise or lower the signal
In short: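 Endogenous transcription-factor activity in human HepG2 liver cells is read through a cis-promoter reporter transcript, sampled 24 h after dosing. Detection uses RT-PCR with capillary electrophoresis; values come from bidirectional fitting relative to DMSO.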

[5] = ATG_AP_2_CIS: Attagene CIS-FACTORIAL HepG2 Assay for human Activator Protein 2 (AP-2) (AID 2282932); details: HepG2 AP-2 cis-reporter, Attagene transcription factor profiling; actives raise or lower the signal
In short: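 HepG2 cells were transiently transfected with multiple cis-promoter reporter transcription units and dosed for 24 h. Reporter mRNA was measured by RT-PCR with capillary electrophoresis fluorescence; bidirectional fits relative to DMSO baseline.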

[6] = ATG_BRE_CIS: Attagene CIS-FACTORIAL HepG2 Assay for human Bone Morphogenetic Protein (BMP) Response Element (BRE) (AID 2282933); details: HepG2 BMP response element reporter, Attagene transcription factor profiling; actives raise or lower the signal
In short: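 A HepG2 multiplex reporter system measured inducible reporter mRNA 24 h post-dosing. Detection: RT-PCR, 6-FAM primer extension, HpaI digestion, capillary electrophoresis. Activity fitted bidirectionally relative to DMSO.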

[7] = molecular target: Retinoic acid receptor alpha (Homo sapiens) (UniProt P10276); test: ATG_DR5_RAR_CIS: Attagene CIS-FACTORIAL HepG2 Assay for human Retinoic Acid Receptor Alpha (RARE), DR5 submotif (AID 2282934); details: HepG2 Attagene cis-factorial RARE DR5 reporter, mRNA; actives raise or lower the signal
In short: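 HepG2 cells transiently transfected with multiplexed reporter units under cis (DR5 RARE) promoters, so endogenous transcription factor activity is measured. After 24 h compound exposure, reporter mRNA is quantified by RT-PCR with fluorescent labelling and capillary electrophoresis; bidirectional fitting versus DMSO.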

[8] = molecular target: Transcription factor E2F1 (Homo sapiens) (UniProt Q01094); test: ATG_E2F_CIS: Attagene CIS-FACTORIAL HepG2 Assay for human E2F Transcription Factor 1 (AID 2282935); details: HepG2 Attagene cis-reporter, E2F reporter RNA transcripts; actives raise or lower the signal
In short: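 HepG2 cells transiently transfected with multiplexed cis-element reporter units, dosed for 24 h. Reporter mRNA measured by RT-PCR, 6-FAM primer-extension labeling, HpaI digestion and capillary electrophoresis; bidirectional fit versus DMSO baseline.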

[9] = ATG_E_Box_CIS: Attagene CIS-FACTORIAL HepG2 Assay for human Enhancer Box (E-box) (AID 2282936); details: HepG2 E-box cis-reporter transcription, actives raise or lower the signal
In short: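 HepG2 cells transiently transfected with multiplexed cis-element reporter units sensing endogenous transcription factor activity; 24 h compound exposure. Reporter mRNA measured by RT-PCR, 6-FAM primer extension, HpaI digestion and capillary electrophoresis; bidirectional fit versus DMSO.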

[10] = ATG_M_61_CIS: Attagene CIS-FACTORIAL HepG2 Assay for M61 Transcription Factor (Internal Marker) (AID 2282937); details: HepG2 Attagene CIS-FACTORIAL M61 internal marker reporter; actives raise or lower the signal
In short: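 Cells were transfected with reporter units under cis-regulatory promoters, treated with chemicals for 24 h, then lysed for RNA. Reporter transcripts were quantified by RT-PCR and capillary electrophoresis, and activity was fitted bidirectionally against DMSO.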

[11] = ATG_EGR_CIS: Attagene CIS-FACTORIAL HepG2 Assay for human Early Growth Response 1 (EGR1) (AID 2282938); details: HepG2 Attagene CIS-FACTORIAL EGR reporter mRNA; actives raise or lower the signal
In short: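 Endogenous TF activity in HepG2 liver cells was gauged through cis-promoter reporter constructs transiently transfected. After 24 h dosing, reporter mRNA was quantified by RT-PCR and capillary electrophoresis, and curves fitted in both directions versus DMSO.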

[12] = ATG_M_19_CIS: Attagene CIS-FACTORIAL HepG2 Assay for M19 Transcription Factor (Internal Marker) (AID 2282939); details: HepG2 Attagene CIS-FACTORIAL M19 internal marker reporter; actives raise or lower the signal
In short: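 Chemical-treated HepG2 (24 h) with MRTU constructs; reporter transcripts detected by fluorescent RT-PCR fragment analysis on capillary electrophoresis. Internal background marker, DMSO as baseline.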

[13] = ATG_ERE_CIS: Attagene CIS-FACTORIAL HepG2 Assay for Estrogen Response Element (ERE) (AID 2282940); details: HepG2 ERE cis-reporter, Attagene RNA transcript; actives raise or lower the signal
In short: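 Human liver cells (HepG2) bearing transiently transfected, promoter-regulated reporter units were exposed 24 h. Reporter mRNA induction was detected by capillary electrophoresis of labelled RT-PCR products and fitted bidirectionally to DMSO.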

[14] = ATG_Ets_CIS: Attagene CIS-FACTORIAL HepG2 Assay for human Erythroblast Transformation Specific (ETS) (AID 2282941); details: HepG2 ETS cis-reporter transcription, actives raise or lower the signal
In short: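 HepG2 cells transiently transfected with cis-promoter reporter transcription units were dosed for 24 h; reporter mRNA was measured by RT-PCR, 6-FAM primer extension, HpaI digestion and capillary electrophoresis, with bidirectional fitting against DMSO baseline.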

[15] = molecular target: Hepatocyte nuclear factor 3-beta (Homo sapiens) (UniProt Q9Y261); test: ATG_FoxA2_CIS: Attagene CIS-FACTORIAL HepG2 Assay for human Forkhead box A2 (FOXA2) (AID 2282942); details: HepG2 cis-reporter transcription factor activity, 24 h; actives raise or lower the signal
In short: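 Endogenous transcription factor activity was read in HepG2 cells carrying transiently transfected cis-promoter reporter units. After 24 h dosing, reporter mRNA was quantified by RT-PCR and capillary electrophoresis, and values fitted bidirectionally versus DMSO.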

[16] = ATG_FoxO_CIS: Attagene CIS-FACTORIAL HepG2 Assay for human Forkhead box O (FoxO) (AID 2282943); details: HepG2 Attagene cis-reporter, FoxO element, mRNA; actives raise or lower the signal
In short: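 HepG2 cells transiently transfected with cis-promoter-driven multiple reporter transcription units; 24 h after chemical dosing, reporter mRNA quantified by RT-PCR, fluorescent primer extension, HpaI digestion and capillary electrophoresis. Bidirectional fitting versus DMSO baseline.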

[17] = ATG_GATA_CIS: Attagene CIS-FACTORIAL HepG2 Assay for human GATA Binding Protein (AID 2282944); details: HepG2 GATA cis-element reporter, Attagene multiplex mRNA; actives raise or lower the signal
In short: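 Transfected cis-reporter HepG2 cells were treated with chemicals for 24 hours. Total RNA was then converted to cDNA, amplified with reporter-specific primers and analysed by fluorescent capillary electrophoresis, using DMSO-treated wells as baseline.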

[18] = ATG_GLI_CIS: Attagene CIS-FACTORIAL HepG2 Assay for human Zinc Finger Protein GLI1 (AID 2282945); details: HepG2, Attagene cis-factorial reporter mRNA, GLI element; actives raise or lower the signal
In short: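 HepG2 cells transiently transfected with cis-promoter multiplexed reporter units report endogenous transcription factor activity. After 24 h chemical exposure, reporter mRNA was quantified by RT-PCR, 6-FAM labelling, HpaI digestion and capillary electrophoresis, with bidirectional fitting against DMSO.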

[19] = molecular target: Aryl hydrocarbon receptor (Homo sapiens) (UniProt P35869); test: ATG_Ahr_CIS: Attagene CIS-FACTORIAL HepG2 Assay for human Aryl Hydrocarbon Receptor (Ahr) (AID 2282930); details: HepG2 AhR cis-factorial reporter transcription; actives raise or lower the signal
In short: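 HepG2 cells transiently transfected with cis-element-driven multiplexed reporter transcription units; endogenous transcription factor activity measured as reporter mRNA 24 h after dosing. RT-PCR, 6-FAM labelling, HpaI digestion, capillary electrophoresis; bidirectional fitting versus DMSO baseline.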

[20] = ATG_DR4_LXR_CIS: Attagene CIS-FACTORIAL HepG2 Assay for human Liver X Receptor (LXR), DR4 submotif (AID 2282929); details: HepG2 Attagene DR4 cis-reporter, mRNA transcription; actives raise or lower the signal
In short: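 Cells were transfected with multiple reporter transcription units, exposed to chemicals for 24 hours, then lysed for RNA. Reporter mRNA induction was measured by RT-PCR with capillary electrophoresis detection and fitted in both directions relative to DMSO.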

Measured: AC50

Sequence of Transcription factor E2F1 (Homo sapiens) (Q01094 whole entry, looked up): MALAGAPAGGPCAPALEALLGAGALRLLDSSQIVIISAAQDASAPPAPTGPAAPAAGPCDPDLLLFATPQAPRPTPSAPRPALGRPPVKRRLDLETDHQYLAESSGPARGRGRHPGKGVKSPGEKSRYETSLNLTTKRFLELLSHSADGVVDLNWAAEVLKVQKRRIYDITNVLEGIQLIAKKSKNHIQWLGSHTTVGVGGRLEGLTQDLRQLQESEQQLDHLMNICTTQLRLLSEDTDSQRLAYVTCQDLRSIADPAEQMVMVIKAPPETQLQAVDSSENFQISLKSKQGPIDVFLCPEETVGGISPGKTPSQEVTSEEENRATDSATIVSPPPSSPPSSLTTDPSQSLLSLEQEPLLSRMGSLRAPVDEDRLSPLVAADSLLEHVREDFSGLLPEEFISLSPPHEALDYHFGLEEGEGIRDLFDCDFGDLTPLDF
Sequence of Hepatocyte nuclear factor 3-beta (Homo sapiens) (Q9Y261 whole entry, looked up): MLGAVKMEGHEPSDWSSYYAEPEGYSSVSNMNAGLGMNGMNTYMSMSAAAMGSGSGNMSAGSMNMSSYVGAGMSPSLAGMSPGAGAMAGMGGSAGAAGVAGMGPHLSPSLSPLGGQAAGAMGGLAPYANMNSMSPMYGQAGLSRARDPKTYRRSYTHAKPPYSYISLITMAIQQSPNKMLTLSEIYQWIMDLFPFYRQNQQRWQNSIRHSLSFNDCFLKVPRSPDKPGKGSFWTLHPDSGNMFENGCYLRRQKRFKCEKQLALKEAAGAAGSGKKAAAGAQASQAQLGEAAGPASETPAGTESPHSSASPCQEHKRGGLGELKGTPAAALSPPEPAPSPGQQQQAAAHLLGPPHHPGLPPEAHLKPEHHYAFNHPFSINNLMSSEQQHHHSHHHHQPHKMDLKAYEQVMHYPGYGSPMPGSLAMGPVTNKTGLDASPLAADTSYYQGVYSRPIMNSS
Sequence of Retinoic acid receptor alpha (Homo sapiens) (P10276 whole entry, looked up): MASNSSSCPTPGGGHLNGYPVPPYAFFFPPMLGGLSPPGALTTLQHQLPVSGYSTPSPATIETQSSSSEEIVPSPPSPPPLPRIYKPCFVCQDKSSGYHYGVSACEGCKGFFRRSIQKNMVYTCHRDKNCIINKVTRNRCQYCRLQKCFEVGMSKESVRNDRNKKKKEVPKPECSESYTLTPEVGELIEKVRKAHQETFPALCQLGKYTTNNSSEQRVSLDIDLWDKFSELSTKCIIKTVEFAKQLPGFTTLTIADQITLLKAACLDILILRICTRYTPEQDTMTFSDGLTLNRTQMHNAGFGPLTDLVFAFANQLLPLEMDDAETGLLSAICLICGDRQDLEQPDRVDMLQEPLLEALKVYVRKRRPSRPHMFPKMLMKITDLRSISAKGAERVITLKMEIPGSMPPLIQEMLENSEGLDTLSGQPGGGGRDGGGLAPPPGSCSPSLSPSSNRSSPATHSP
Sequence of Aryl hydrocarbon receptor (Homo sapiens) (P35869 whole entry, looked up): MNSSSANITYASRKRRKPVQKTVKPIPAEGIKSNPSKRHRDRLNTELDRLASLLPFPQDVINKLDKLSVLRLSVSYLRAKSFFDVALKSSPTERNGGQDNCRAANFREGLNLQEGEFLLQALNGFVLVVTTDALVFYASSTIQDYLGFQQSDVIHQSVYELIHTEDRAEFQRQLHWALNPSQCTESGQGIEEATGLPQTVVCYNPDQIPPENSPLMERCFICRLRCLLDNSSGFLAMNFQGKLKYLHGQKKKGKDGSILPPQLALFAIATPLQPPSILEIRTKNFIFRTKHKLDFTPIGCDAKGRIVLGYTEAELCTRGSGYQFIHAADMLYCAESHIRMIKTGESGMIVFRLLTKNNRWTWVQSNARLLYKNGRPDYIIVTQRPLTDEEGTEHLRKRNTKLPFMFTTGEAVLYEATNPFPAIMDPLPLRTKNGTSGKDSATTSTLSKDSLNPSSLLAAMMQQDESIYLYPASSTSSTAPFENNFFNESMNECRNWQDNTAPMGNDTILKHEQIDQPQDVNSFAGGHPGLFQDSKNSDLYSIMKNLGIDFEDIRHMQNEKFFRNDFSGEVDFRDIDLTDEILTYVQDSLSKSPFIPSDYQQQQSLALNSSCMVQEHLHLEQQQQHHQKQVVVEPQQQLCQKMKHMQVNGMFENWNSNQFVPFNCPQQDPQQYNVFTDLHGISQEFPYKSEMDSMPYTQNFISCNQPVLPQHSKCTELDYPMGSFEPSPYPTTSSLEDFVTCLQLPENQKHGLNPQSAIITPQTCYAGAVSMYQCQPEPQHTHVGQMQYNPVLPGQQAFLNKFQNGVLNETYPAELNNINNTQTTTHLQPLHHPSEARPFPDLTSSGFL
Sequence of CCAAT/enhancer-binding protein beta (Homo sapiens) (P17676 whole entry, looked up): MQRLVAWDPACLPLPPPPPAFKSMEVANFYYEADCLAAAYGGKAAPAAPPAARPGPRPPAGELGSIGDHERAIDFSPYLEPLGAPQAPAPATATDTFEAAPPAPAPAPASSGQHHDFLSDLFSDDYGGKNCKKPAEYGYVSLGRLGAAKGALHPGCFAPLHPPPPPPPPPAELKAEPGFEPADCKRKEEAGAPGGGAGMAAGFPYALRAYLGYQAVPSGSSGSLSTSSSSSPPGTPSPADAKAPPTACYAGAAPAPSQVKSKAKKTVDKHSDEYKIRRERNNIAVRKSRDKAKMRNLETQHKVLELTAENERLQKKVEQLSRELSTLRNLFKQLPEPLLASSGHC

C[C@]12C=CC(=O)C=C1CC[C@@H]1[C@@H]2[C@@H](O)C[C@@]2(C)[C@H]1CC[C@]2(O)C(=O)CO
not listed: [19] | [20]
inactive: all other assays above

O=C1Nc2ccccc2C1(c1ccc(O)cc1)c1ccc(O)cc1
active: [1] 23.9 µM | [19] 166 µM | [4] 162 µM | [5] 44.8 µM | [11] 71.7 µM | [16] 100 µM | [18] 70.8 µM
not listed: [3] | [9] | [14] | [20]
inactive: all other assays above

CCCNC(=O)NS(=O)(=O)c1ccc(Cl)cc1
not listed: [3]
inactive: all other assays above

COc1ccc(C(Cl)=C(c2ccc(OC)cc2)c2ccc(OC)cc2)cc1
not listed: [4] | [7] | [9] | [15] | [18] | [20]
inactive: all other assays above

Cc1cc(C)c(C(=O)O)c(C)c1
not listed: [3] | [18]
inactive: all other assays above

COC(=O)c1ccccc1OC
not listed: [4] | [10] | [20]
inactive: all other assays above

CCc1c(C(=O)O)c(=O)cnn1-c1ccc(Cl)cc1
active: [13] 28.5 µM
not listed: [3]
inactive: all other assays above
